{"source": "paper PMC4336329", "about": "(PLoS ONE, 2015)", "note": "Among all 310,000 compounds or so, about 14,000 (4.5%) showed an effect of 50% or more. Effects have a minus sign here. Many of the other results were omitted from the sample, so strong results are more common in it than they were.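 Also: peak tail current of the secondary pulse compared with the same well before compound.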", "data": [{"molecular_target": "human ether-à-go-go-related gene (hERG) potassium channel (human, UniProt Q12809)", "sequence (Q12809 whole entry, looked up)": "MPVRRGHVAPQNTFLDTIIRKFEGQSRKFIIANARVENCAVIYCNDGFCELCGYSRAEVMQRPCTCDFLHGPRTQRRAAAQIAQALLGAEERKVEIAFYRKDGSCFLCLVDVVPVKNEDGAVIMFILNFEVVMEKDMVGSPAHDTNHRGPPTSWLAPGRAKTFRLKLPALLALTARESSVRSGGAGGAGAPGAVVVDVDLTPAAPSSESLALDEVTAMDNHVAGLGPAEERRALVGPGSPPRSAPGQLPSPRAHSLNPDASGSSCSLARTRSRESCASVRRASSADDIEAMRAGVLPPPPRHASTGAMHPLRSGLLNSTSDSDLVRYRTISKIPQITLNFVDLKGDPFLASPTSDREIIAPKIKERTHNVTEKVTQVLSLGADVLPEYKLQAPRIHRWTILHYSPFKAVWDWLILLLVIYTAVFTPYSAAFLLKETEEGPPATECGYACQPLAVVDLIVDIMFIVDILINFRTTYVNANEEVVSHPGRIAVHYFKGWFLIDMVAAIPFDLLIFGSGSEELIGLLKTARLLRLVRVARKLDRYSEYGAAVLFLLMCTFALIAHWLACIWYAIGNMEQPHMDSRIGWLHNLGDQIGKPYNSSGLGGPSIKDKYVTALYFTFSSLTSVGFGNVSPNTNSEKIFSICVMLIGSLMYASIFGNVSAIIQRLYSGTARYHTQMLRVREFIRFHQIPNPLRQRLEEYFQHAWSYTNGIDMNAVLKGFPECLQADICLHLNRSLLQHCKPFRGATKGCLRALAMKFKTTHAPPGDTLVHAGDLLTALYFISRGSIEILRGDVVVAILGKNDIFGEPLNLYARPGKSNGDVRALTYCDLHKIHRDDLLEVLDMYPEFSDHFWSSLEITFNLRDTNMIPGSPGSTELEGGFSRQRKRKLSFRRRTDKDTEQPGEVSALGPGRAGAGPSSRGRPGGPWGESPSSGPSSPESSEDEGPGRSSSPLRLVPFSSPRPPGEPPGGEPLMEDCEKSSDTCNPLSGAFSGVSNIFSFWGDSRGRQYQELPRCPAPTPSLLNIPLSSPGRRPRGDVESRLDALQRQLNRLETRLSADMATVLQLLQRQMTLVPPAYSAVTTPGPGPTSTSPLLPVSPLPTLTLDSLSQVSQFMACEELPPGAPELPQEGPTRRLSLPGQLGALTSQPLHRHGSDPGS", "assay": "primary screen, population patch clamp on CHO cells stably expressing hERG; higher = less effect of the substance", "units": {"hERG current change (%, negative = inhibition) at 10uM": "%"}, "values": [{"smiles": "COc1cccc(CC2(CO)CCN(C(=O)NCCc3ccccc3)CC2)c1", "hERG current change (%, negative = inhibition) at 10uM": 0.136}, {"smiles": "CC(=O)c1c(C)[nH]c(C(=O)OCc2cc(=O)n3cc(Br)ccc3n2)c1C", "hERG current change (%, negative = inhibition) at 10uM": -3.69}, {"smiles": "CSc1ccc(CN2CCN(c3ccccc3C)CC2)cc1.O=C(O)C(=O)O", "hERG current change (%, negative = inhibition) at 10uM": -54.5}, {"smiles": "CCc1ccc2ncc(S(=O)(=O)c3ccc(C)c(C)c3)c(N3CCCC3)c2c1", "hERG current change (%, negative = inhibition) at 10uM": 0.769}, {"smiles": "COc1ccc(C(CNC(=O)c2oc3ccc(C)cc3c2C)N2CCCCC2)cc1", "note": "(stereo not shown)", "hERG current change (%, negative = inhibition) at 10uM": 6.26}, {"smiles": "Cc1ccc2nc(-c3cccnc3)oc2c1", "hERG current change (%, negative = inhibition) at 10uM": 5.22}, {"smiles": "O=C(COc1c(Br)cc(Br)c2cccnc12)N1CCc2ccccc2C1", "hERG current change (%, negative = inhibition) at 10uM": 8.07}, {"smiles": "COc1ccccc1CNC(=O)C1(NC(=O)Nc2ccc(C)cc2)CCCCC1", "hERG current change (%, negative = inhibition) at 10uM": 30.7}, {"smiles": "CCc1ccc(CN2CCC(n3nccc3NC(=O)c3ccccc3)CC2)o1", "hERG current change (%, negative = inhibition) at 10uM": -36}, {"smiles": "Cc1ccc(NC(=O)c2ccccc2NS(=O)(=O)c2ccc(F)cc2)cc1S(=O)(=O)N1CCCCC1", "hERG current change (%, negative = inhibition) at 10uM": 3.17}, {"smiles": "COC(=O)c1ccc(C(=O)OC)c(NC(=O)C(C)(C)C)c1", "hERG current change (%, negative = inhibition) at 10uM": 20.7}, {"smiles": "Cc1c(CCOC(=O)CC23CC4CC(CC(C4)C2)C3)sc[n+]1CC(=O)c1ccccc1.[Br-]", "hERG current change (%, negative = inhibition) at 10uM": -59.4}, {"smiles": "CCOC(=O)[C@H]1[C@H]2COc3ccc(Cl)cc3[C@@H]2N2C(=O)c3cc(C)ccc3NC(=O)[C@@]12C", "hERG current change (%, negative = inhibition) at 10uM": 5.63}, {"smiles": "CCOC(=O)c1sc(NC(=O)c2cc(S(=O)(=O)N3CCOCC3)ccc2C)nc1C", "hERG current change (%, negative = inhibition) at 10uM": -60.9}, {"smiles": "COc1ccc(Cl)cc1NC(=O)NC1CCCCC1", "hERG current change (%, negative = inhibition) at 10uM": 10.3}, {"smiles": "COCCCN1CCN(c2nnc3n2-c2sc(Br)cc2C(c2ccccc2Cl)=NC3)CC1.CS(=O)(=O)O", "hERG current change (%, negative = inhibition) at 10uM": -47.7}, {"smiles": "CCOc1ccc(/C=C2/SC(=S)N(n3c(C)ccc3C)C2=O)cc1", "hERG current change (%, negative = inhibition) at 10uM": 8.78}, {"smiles": "CN(c1ccccc1)c1ncccn1", "hERG current change (%, negative = inhibition) at 10uM": 18}, {"smiles": "CCN(CCn1cccn1)C(=O)c1cc(COc2c(F)cccc2F)on1", "hERG current change (%, negative = inhibition) at 10uM": 0.76}, {"smiles": "Cc1ccc(NC(=O)c2cc([N+](=O)[O-])ccc2Cl)c(O)c1", "hERG current change (%, negative = inhibition) at 10uM": -4.12}, {"smiles": "Cc1ccc(C)c(COC(=O)c2cc([N+](=O)[O-])ccc2N2CCOCC2)c1", "hERG current change (%, negative = inhibition) at 10uM": 5.73}, {"smiles": "CC(C)CN(Cc1cc2ccccc2[nH]c1=O)C(=O)c1cccnc1", "hERG current change (%, negative = inhibition) at 10uM": -1.54}, {"smiles": "COc1ccccc1Oc1ccc(S(=O)(=O)N2CCN(C)CC2)cc1", "hERG current change (%, negative = inhibition) at 10uM": -1.98}, {"smiles": "CCN1C(=O)/C(=C2/Sc3ccc(OC)cc3N2C)SC1=Nc1cccc(O)c1", "hERG current change (%, negative = inhibition) at 10uM": 15.6}, {"smiles": "CCN(CC(=O)NCc1ccc(Cl)cc1)C(=O)c1ccc(S(=O)(=O)NCc2ccco2)cc1", "hERG current change (%, negative = inhibition) at 10uM": -54.9}, {"smiles": "COc1ccc2c(c1)C(c1cccs1)=NNC(c1cccnc1)=N2", "hERG current change (%, negative = inhibition) at 10uM": 10.4}, {"smiles": "CCc1cc(Cn2nc(-c3ccccc3)cc2C(=O)NCC2CC2)on1", "hERG current change (%, negative = inhibition) at 10uM": -51.8}, {"smiles": "CC1CCN(c2nc3ccc(C(=O)NCCCN4CCCCC4C)cc3s2)CC1", "note": "(stereo not shown)", "hERG current change (%, negative = inhibition) at 10uM": -59}, {"smiles": "CC(=O)NCC1CCCN(Cc2cn(-c3ccccc3)nc2-c2ccc3c(c2)OCO3)C1", "note": "(stereo not shown)", "hERG current change (%, negative = inhibition) at 10uM": -45.9}, {"smiles": "COCCCNC(=O)c1c(N)n(-c2ccc(S(N)(=O)=O)cc2)c2nc3ccccc3nc12", "hERG current change (%, negative = inhibition) at 10uM": 0.473}, {"smiles": "Cc1c(N2C(=O)c3ccc(Br)cc3C2=O)c(=O)n(-c2ccccc2)n1C", "hERG current change (%, negative = inhibition) at 10uM": 3.45}, {"smiles": "COc1ccc(C(CCN)c2ccc3c(c2)OCO3)cc1", "note": "(stereo not shown)", "hERG current change (%, negative = inhibition) at 10uM": 1.93}, {"smiles": "CC1Cc2cc(/C(O)=C3/C(=O)C(=O)N(CCCn4ccnc4)C3c3ccc(Br)cc3)ccc2O1", "note": "(stereo not shown)", "hERG current change (%, negative = inhibition) at 10uM": 6.07}, {"smiles": "Cc1cc(C)c(C)c(S(=O)(=O)N2CCN(c3ncnc4ccccc34)CC2)c1C", "hERG current change (%, negative = inhibition) at 10uM": -4.67}, {"smiles": "O=C(NCc1ccccn1)Nc1cccc([N+](=O)[O-])c1", "hERG current change (%, negative = inhibition) at 10uM": 11.6}, {"smiles": "CCOc1ccc(CCNC(=O)C2CCN(c3nnc(-n4cccc4)s3)CC2)cc1", "hERG current change (%, negative = inhibition) at 10uM": -0.834}, {"smiles": "C=CCn1c(=O)c(C(=O)NCc2ccccc2)c(O)c2ccccc21", "hERG current change (%, negative = inhibition) at 10uM": 15.4}, {"smiles": "N#CCCN1CCN(S(=O)(=O)c2ccc(S(=O)(=O)N3CCCC3)cc2)CC1", "hERG current change (%, negative = inhibition) at 10uM": 4.66}, {"smiles": "O=C(NNc1nc(-c2ccccc2)cs1)c1ccccc1", "hERG current change (%, negative = inhibition) at 10uM": 3.27}, {"smiles": "O=C1CC(N2CCN(c3ccccn3)CC2)C(=O)N1c1ccc(Cl)cc1", "note": "(stereo not shown)", "hERG current change (%, negative = inhibition) at 10uM": 4.46}, {"smiles": "C=CCn1c(O)c(C(C)=NCCc2c[nH]c3ccccc23)c(=O)[nH]c1=O", "hERG current change (%, negative = inhibition) at 10uM": -31.9}, {"smiles": "COc1ccc2cc(CN(CCCN3CCOCC3)Cc3nnnn3C3CCCC3)c(=O)[nH]c2c1", "hERG current change (%, negative = inhibition) at 10uM": -59.7}, {"smiles": "CCOC(=O)c1c(NC(=O)Nc2ccc(F)cc2)sc2c1CCN(C)C2", "hERG current change (%, negative = inhibition) at 10uM": -26}, {"smiles": "COc1ccc([N+](=O)[O-])cc1N(CC(O)CN1CCCC1)S(=O)(=O)c1ccc(C)cc1", "note": "(stereo not shown)", "hERG current change (%, negative = inhibition) at 10uM": -2.85}, {"smiles": "Cc1sc2ncnc(NCC(O)c3ccc([N+](=O)[O-])cc3)c2c1C", "note": "(stereo not shown)", "hERG current change (%, negative = inhibition) at 10uM": -71.6}, {"smiles": "CC(C)CC(=O)N1CCN(Cc2ccc3c(c2)OCO3)CC1", "hERG current change (%, negative = inhibition) at 10uM": 0.479}, {"smiles": "COc1cc2cnc(-c3ccccc3)c(-c3cc(OC)c(OC)c(OC)c3)c2cc1OC", "hERG current change (%, negative = inhibition) at 10uM": -0.323}, {"smiles": "CN1CCOCCOc2ccccc2OCCOCC1", "hERG current change (%, negative = inhibition) at 10uM": 7.5}, {"smiles": "OC(CSc1ccccc1Cl)CN1CCN(c2ccc(F)cc2)CC1", "note": "(stereo not shown)", "hERG current change (%, negative = inhibition) at 10uM": -57.4}, {"smiles": "COC(=O)C1C(=O)C=C(Nc2ccc(F)cc2F)CC1c1ccccc1", "note": "(stereo not shown)", "hERG current change (%, negative = inhibition) at 10uM": -16.9}, {"smiles": "COc1ccc(/C=N/NC(=O)c2cc(-c3ccccc3OC(C)C)nc3ccccc23)cc1CN1CCOCC1", "hERG current change (%, negative = inhibition) at 10uM": -4.54}, {"smiles": "O=C(C1CCN(S(=O)(=O)c2ccccc2)CC1)N1CCN(Cc2ccc3c(c2)OCO3)CC1", "hERG current change (%, negative = inhibition) at 10uM": -28.9}]}]}
